“And” between values parts separate entries of the source, which are not always exact repeats. Equal entries are not always repeated. The whole screen tested about 350,000 compounds, of which about 6,000 (1.7%) were called active. Not shown: some 5% with an inconclusive outcome. Cut-off read from the data, not from the text of the source: active = CPE inhibition above about 20% (passing the limit was not always enough); inconclusive = no clear call, values can overlap the other calls; tested in BHK-21 cells. The full list was thinned out, with actives kept by preference. Some structures have more than one record in an assay (separate samples or runs), and their calls can disagree.
Experiment: protection of cells from dengue 2 killing – plate reader, single concentration, primary screen (AID 651640);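 note: 0% = median of neutral control wells and 100% = median of positive control wells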
Conditions: DENV2-infected cells, cytopathic effect rescue, at 9.99 µM, stronger effect = higher value

SMILES | CPE inhibition
COCC(=O)N1[C@H](CO)[C@H](c2ccccc2-c2ccc(C)cc2)[C@@H]1C#N | -2.92% (inactive)
COc1ccc(NC(=O)Nc2ccc3c(c2)C(=O)N([C@@H](C)CO)C[C@H](C)[C@H](CN(C)S(=O)(=O)c2ccccc2)OCCCC[C@@H](C)O3)cc1 | 0.841% (inactive)
COCCN(C[C@H]1[C@H](c2ccccc2)[C@@H](CO)N1C(C)=O)C(=O)c1cccnc1 | -2.67% (inactive)
Cc1noc(C)c1NC(=O)N(C)C[C@@H]1Oc2cc(Br)ccc2S(=O)(=O)N([C@@H](C)CO)C[C@H]1C | 21.5% (active) and 2.3% (inactive)
COc1ccccc1-c1ccc2n(c1=O)C[C@H]1[C@H](CO)[C@@H](C(=O)N[C@@H](C)c3ccccc3)[C@@H]2N1C | -8.56% (inactive)
O=C(NCc1ccccc1)C1=C[C@H](C2CC2)C[C@H](OCc2ccc(CO)cc2)O1 | -16.3% (inactive) and 0.479% (inactive)
O=C(NC[C@H]1CC[C@@H]2[C@@H](CN2S(=O)(=O)c2ccccc2F)O1)C1CCCCC1 | -10.6% (inactive)
CCCc1cc(=O)oc2cc(OCC(=O)Nc3ccc(CN4CCOCC4)cc3)c(Cl)cc12 | 2.98% (inactive)
CN1OC[C@@H]2CN(C(=O)C(C)(C)C)[C@H](c3ccc(-n4ccnc4)cc3)C[C@@H]21 | -4.59% (inactive)
CCN(C[C@H]1[C@H](c2ccc(-c3ccccc3)cc2)[C@H](CO)N1CC1CC1)C(C)=O | -11.4% (inactive)
COc1ccc(C2CC(c3cccs3)=NN2C(=O)CSc2nncs2)cc1OC (stereo not drawn) | 6.81% (inactive)
CO[C@H]1CN(C)C(=O)c2ccc(NC(C)=O)cc2OC[C@@H](C)N(C(=O)c2ccccn2)C[C@@H]1C | -11.8% (inactive)
C[C@@H]1CN([C@@H](C)CO)C(=O)c2cccc(NC(=O)C3CC3)c2O[C@@H]1CN(C)C | 11.8% (inactive)
C/C=C/c1cnc2c(c1)C(=O)N([C@H](C)CO)C[C@H](C)[C@H](CN(C)C(=O)c1cccc(F)c1)O2 | -1% (inactive)
O=C(C[C@H]1CC[C@H]2[C@@H](COC[C@@H](O)CN2Cc2nccs2)O1)NCc1ccccc1Cl | -3.47% (inactive)
O=C1O[C@@H](c2ccccc2)[C@@H](c2ccccc2)N2[C@@H](c3ccccc3OCCO)[C@]3(C(=O)Nc4ccccc43)[C@@H](C(=O)N3CCCCCCC3)[C@H]12 | 0.314% (inactive)
O=C(Cc1cccnc1)N1CC(=O)N2[C@@H](CO)[C@@H](c3ccc(C#CC4CCCCC4)cc3)[C@@H]2C1 | 6.08% (inactive)
C[C@@H]1CN([C@@H](C)CO)C(=O)Cc2cc(NC(=O)CCN3CCOCC3)ccc2O[C@@H]1CN(C)CC1CC1 | -11.7% (inactive)
C[C@H]1CCCCO[C@@H](CN(C)Cc2ccc(C(F)(F)F)cc2)[C@@H](C)CN([C@@H](C)CO)C(=O)c2cc(NC(=O)Nc3ccccc3)ccc2O1 | -2.84% (inactive)
C[C@H]1CCCCO[C@@H](CN(C)Cc2ccc3c(c2)OCO3)[C@@H](C)CN([C@@H](C)CO)C(=O)c2cc(NC(=O)c3ccccc3)ccc2O1 | -5.55% (inactive)

SMILES | CPE inhibition
CC(C)C#Cc1ccc2c(c1)O[C@@H](CN(C)C(=O)Nc1ccccc1)[C@H](C)CN([C@H](C)CO)S2(=O)=O | -2.16% (inactive)
O=C(c1ccccc1F)N1C[C@@H]2[C@H](c3ccccc31)[C@H](CO)N2C(=O)C1CCCC1 | -9.77% (inactive)
C[C@@H]1CN([C@H](C)CO)C(=O)c2cc(NC(=O)Cc3ccccc3)ccc2O[C@@H]1CN(C)CC1CCCCC1 | -0.335% (inactive)
C/C=C/c1ccc([C@@H]2[C@H](CO)N(CC3CCOCC3)C23CN(S(=O)(=O)CC)C3)cc1 | 73.3% (active)
COc1ccc(C(=O)NCCSc2ccccc2C)cc1 | -6.82% (inactive)
C[C@@H]1CN([C@@H](C)CO)C(=O)c2cc(NC(=O)Nc3cccc4ccccc34)ccc2O[C@@H]1CN(C)C(=O)NC1CCCCC1 | -3.76% (inactive)
O=C(C[C@H]1CC[C@H]2[C@@H](COC[C@H](O)CN2CCC(F)(F)F)O1)N1CCC(Cc2ccccc2)CC1 | 0.858% (inactive)
O=C(O)C1C2C=CC(C2)C1C(=O)NCc1ccccc1 (stereo not drawn) | 23.9% (active)
Cc1ccccc1-c1ccc([C@@H]2[C@@H](CO)N3CCCCN(C(=O)Nc4cccc(F)c4)C[C@H]23)cc1 | -1.69% (inactive)
CO[C@@H]1CN(C)C(=O)c2cc(NC(=O)c3ccc4c(c3)OCO4)ccc2OC[C@H](C)N(CCC(F)(F)F)C[C@H]1C | 2.23% (inactive)
Cc1ccc(S(=O)(=O)N[C@H]2CC[C@@H](CC(=O)NCc3ccc(Cl)c(Cl)c3)O[C@H]2CO)cc1 | -6.75% (inactive)
C[C@H](CO)N1C[C@H](C)[C@@H](CN(C)Cc2ccc(Oc3ccccc3)cc2)Oc2cc(-c3ccncc3)ccc2S1(=O)=O | -22.7% (inactive)
CN1c2ccc(-c3ccccc3)cc2[C@@H]2[C@@H](CCN2C(=O)c2ccccc2F)[C@@H]1CO | 1.36% (inactive)
O=C(C[C@@H]1CC[C@H]2[C@@H](COC[C@@H](O)CN2C(=O)Nc2ccc(F)cc2)O1)NCC1CC1 | -0.669% (inactive)
CS(=O)(=O)N1[C@H](C#N)[C@H](c2ccc(C#CC3CCCC3)cc2)[C@H]1CO | 28.9% (active)
C[C@@H]1CCCCO[C@@H](CN(C)S(=O)(=O)c2ccc(F)cc2)[C@@H](C)CN([C@@H](C)CO)C(=O)c2cc(NS(=O)(=O)c3cccs3)ccc2O1 | 12.7% (inactive)
O=C(c1ccc(F)cc1)N1CC(=O)N2[C@H](CO)[C@H](c3ccc(-c4ccccc4F)cc3)[C@@H]2C1 | 7.8% (inactive)
C[C@H]1CN([C@@H](C)CO)C(=O)c2cc(C#Cc3ccc(F)cc3)cnc2O[C@@H]1CN(C)C(=O)Nc1ccc(F)cc1 | -4.85% (inactive)
C[C@H]1CN([C@@H](C)CO)S(=O)(=O)c2ccc(C#Cc3ccccc3)cc2O[C@@H]1CN(C)C(=O)C1CC1 | 19.8% (inactive)
CCCCCCN1CCN(C2CN(Cc3cn(Cc4ccc(F)cc4)nn3)S(=O)(=O)C2)CC1 (stereo not drawn) | -0.218% (inactive)

SMILES | CPE inhibition
O=C(Nc1ccc2c(c1)[C@@H]1C[C@H](CC(=O)N3CCOCC3)O[C@@H](CO)[C@@H]1O2)C1CCOCC1 | 14.6% (inactive)
C[C@@H]1CCCCO[C@@H](CN(C)S(=O)(=O)c2cn(C)cn2)[C@H](C)CN([C@H](C)CO)C(=O)c2cc(NS(=O)(=O)c3ccc(Cl)cc3)ccc2O1 | 3.2% (inactive)
C[C@H](CO)N1C[C@H](C)[C@@H](CN(C)Cc2ccc(C(F)(F)F)cc2)Oc2ccc(NC(=O)Cn3cnnn3)cc2CC1=O | 7.25% (inactive)
CC(C)(O)C#Cc1ccc([C@H]2[C@@H](CO)N3CCCCN(C(=O)c4ccncc4)C[C@H]23)cc1 | 0.094% (inactive)
CCCNC(=O)[C@H]1[C@H](CO)[C@H]2Cn3c(ccc(-c4cccc(F)c4)c3=O)[C@@H]1N2C(=O)CC | 0.06% (inactive)
CO[C@H]1CN(C)C(=O)c2cc(NS(=O)(=O)c3ccccc3)ccc2OC[C@H](C)NC[C@@H]1C | 27.3% (active)
C[C@@H]1CN([C@H](C)CO)C(=O)c2cccc(NC(=O)Nc3cccc4ccccc34)c2O[C@@H]1CN(C)C(=O)Nc1cccc2ccccc12 | 4.21% (inactive)
CCO[C@@H]1OC(C(=O)NCc2nc3ccccc3[nH]2)=C[C@H](C2CCCCC2)[C@H]1CCCO | 5.22% (inactive)
C[C@H]1CCCCO[C@H](CN(C)C(=O)NC2CCCCC2)[C@@H](C)CN([C@@H](C)CO)C(=O)c2cc(NC(=O)Nc3ccc4c(c3)OCO4)ccc2O1 | 34.9% (active)
C[C@@H]1CN([C@@H](C)CO)C(=O)Cc2cc(NC(=O)Nc3ccc(C(F)(F)F)cc3)ccc2O[C@H]1CN(C)Cc1ccc(C(=O)O)cc1 | 30.9% (active)
CO[C@H]1CN(C)C(=O)c2ccc(NC(=O)c3cccc(F)c3)cc2OC[C@@H](C)N(C(C)=O)C[C@@H]1C | -2.36% (inactive)
O=C(C[C@H]1C=C[C@H](NC(=O)c2cccc(F)c2)[C@@H](CO)O1)NCc1ccc(Oc2ccccc2)cc1 | -9.22% (inactive)
C[C@@H]1CN([C@H](C)CO)C(=O)c2cc(NS(=O)(=O)c3cccs3)ccc2O[C@@H](C)CCCCO[C@@H]1CN(C)S(=O)(=O)c1ccc(Cl)cc1 | 22.8% (active)
O=C(C[C@@H]1C=C[C@@H](NC(=O)c2ccccc2)[C@H](CO)O1)NCCc1ccncc1 | -5.54% (inactive)
COc1ccccc1CCNC(=O)CN1C(=O)NC2(CCCC2)C1=O | -7.14% (inactive)
O=C(/C=C(O)/C=C/c1ccc(O)cc1)/C=C/c1ccc(O)cc1 | 61.1% (active)
C[C@H](CO)N1C[C@H](C)[C@@H](CN(C)CC2CC2)OCCCC[C@H](C)Oc2ccc(NC(=O)Cc3ccccc3)cc2C1=O | 57.8% (active)
CC(C)NC(=O)Nc1cccc2c1O[C@@H](CN(C)Cc1ccc(C(=O)O)cc1)[C@@H](C)CN([C@H](C)CO)C2=O | -5.2% (inactive)

Source: PubChem BioAssay AID651640 (Broad Institute, 2012)
